The record followed here is PubChem BioAssay AID645 (SRMLSC, 2007).

The campaign covered roughly 65,000 compounds. About 450 (0.69%) were called active. This is one part of a sample in which actives are shown more often than they occur. Values without a mark were called inactive.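 Rule for the calls: active = HER2 level under 5% of the carrier-only control; inconclusive = no clear call, values can overlap the other calls; inactive = the rest.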

Receptor tyrosine-protein kinase erbB-2 (Homo sapiens), sequence (P04626 whole entry, looked up): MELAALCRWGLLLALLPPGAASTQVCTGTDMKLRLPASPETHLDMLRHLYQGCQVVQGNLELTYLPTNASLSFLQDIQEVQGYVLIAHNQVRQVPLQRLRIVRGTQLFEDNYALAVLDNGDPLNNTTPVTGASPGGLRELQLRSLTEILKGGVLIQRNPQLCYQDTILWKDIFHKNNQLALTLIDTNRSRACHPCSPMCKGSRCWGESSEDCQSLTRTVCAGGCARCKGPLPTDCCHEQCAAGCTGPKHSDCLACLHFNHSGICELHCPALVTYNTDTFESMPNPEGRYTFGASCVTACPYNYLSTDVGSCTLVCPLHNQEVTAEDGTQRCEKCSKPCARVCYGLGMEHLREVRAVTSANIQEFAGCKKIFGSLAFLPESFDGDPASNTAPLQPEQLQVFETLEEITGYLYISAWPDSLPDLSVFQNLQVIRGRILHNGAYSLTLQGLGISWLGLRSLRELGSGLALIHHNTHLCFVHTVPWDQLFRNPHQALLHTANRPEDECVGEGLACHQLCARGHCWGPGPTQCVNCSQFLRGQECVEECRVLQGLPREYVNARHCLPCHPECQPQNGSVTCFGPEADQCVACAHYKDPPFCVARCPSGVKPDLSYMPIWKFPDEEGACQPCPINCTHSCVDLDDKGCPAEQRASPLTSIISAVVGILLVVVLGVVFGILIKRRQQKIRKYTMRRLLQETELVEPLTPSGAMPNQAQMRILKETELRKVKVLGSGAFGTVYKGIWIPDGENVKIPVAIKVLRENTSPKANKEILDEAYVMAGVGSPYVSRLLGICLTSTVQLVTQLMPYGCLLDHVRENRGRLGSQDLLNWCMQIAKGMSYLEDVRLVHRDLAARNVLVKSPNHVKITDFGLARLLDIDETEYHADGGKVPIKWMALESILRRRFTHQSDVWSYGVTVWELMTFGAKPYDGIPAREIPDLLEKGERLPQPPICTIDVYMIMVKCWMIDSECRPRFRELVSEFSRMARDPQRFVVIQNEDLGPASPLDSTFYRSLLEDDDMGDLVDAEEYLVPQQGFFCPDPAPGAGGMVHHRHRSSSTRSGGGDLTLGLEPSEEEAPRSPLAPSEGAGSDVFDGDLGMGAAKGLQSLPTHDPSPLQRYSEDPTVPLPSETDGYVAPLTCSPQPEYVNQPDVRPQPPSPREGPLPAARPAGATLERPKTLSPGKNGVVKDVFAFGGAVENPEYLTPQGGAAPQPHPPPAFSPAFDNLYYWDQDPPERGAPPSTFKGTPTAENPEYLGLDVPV

This experiment addresses Receptor tyrosine-protein kinase erbB-2 (Homo sapiens) (UniProt P04626). Nature of the experiment: reducers of endogenous HER2 protein levels – SKBR-3 cells, AlphaScreen, 66K library, primary screen (AID 645).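 Note: 100% = DMSO carrier and 0% = 500 nM PU-H71 HSP90 inhibitor; lower value means stronger loss of Her2 protein.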 As to conditions: SKBR-3 HER2 protein level, 18-24 h, at 10 µM, active compounds read low. (In general: Alpha assays give light when donor and acceptor beads are brought close together.)
Regarding `O=C1CSC(=O)N1CCOCCN1C(=O)CSC1=O`, the HER2 level % of control was 104%.
With `CC(C)Oc1ccc(C2NC(=O)NC2=O)cc1` (stereo not given), the HER2 level % of control was 81.7%.
Turning to `COc1ccccc1CNC(=O)Cn1cc2c(n1)CCCC2`, the HER2 level % of control was 95.6%.
Regarding `CCOc1ccc(NCCC(=O)c2ccc3c(c2)OCO3)cc1`, the HER2 level % of control was 95.7%.
`CCC(c1nnnn1Cc1ccco1)N(CCc1ccccc1)Cc1cc2ccc(OC)cc2[nH]c1=O` (stereo not given): the HER2 level % of control is 76.1%.
The figure for `N#CC(C(N)=O)=C1CCC2(CC1)OCCCCO2` is 93.5%; for `CCc1c(O)nc(SCC(=O)N2CCCCC2)n(-c2ccccc2C)c1=O` it is 114%; for `CCOc1ccc(OCc2ccc(C(=O)Nc3cccc(C)n3)o2)cc1` it is 68.1%.
For the molecule `CC(C)Cc1nc(N2CCOCC2)c(C#N)c2c1CCC2`, the HER2 level % of control was 106%.
Take `Cn1c(=O)c2c(nc(CN3CCOCC3)n2Cc2ccccc2)n(C)c1=O`: the HER2 level % of control is 75.7%.
`Cn1c(=O)c2c(nc(N3CCCCCC3)n2CC(O)COc2ccc(Cl)cc2)n(C)c1=O` (stereo not given): the HER2 level % of control was 89%.
`COc1ccc(C(CNC(=O)c2cccnc2SC)N2CCOCC2)cc1` (stereo not given): the HER2 level % of control was 106%.
With `CCCCN(C)Cc1c(C)[nH]c2ccc(Cl)cc2c1=O`, the HER2 level % of control is 88%.
The figure for `Cc1ccc(NC(=O)C2CC(c3ccc(F)cc3)=NO2)cc1` (stereo not given) is 127%.
For `O=C(CN1C(=O)CCC1=O)Nc1ccc(S(=O)(=O)N2CCOCC2)cc1` the value was 103%.
For `OC1CN=C2Sc3ccccc3N2C1` (stereo not given) the value was 119%; for `COc1ccc(-c2n[nH]c(C)c2-c2ccc(OC)c(OC)c2)c(O)c1`, 82.6%; for `CC(=O)Nc1ccc(S(=O)(=O)Nc2cccc(NC(=O)C(C)(C)C)c2)cc1`, 127%.
As for `C=CCn1c(N)c(S(=O)(=O)c2cccs2)c2nc3ccccc3nc21`, the HER2 level % of control was 86.9%.
Turning to `O=C(Nc1cc(=O)[nH]c2ncnn12)c1ccccc1Cl`, the HER2 level % of control was 92%.
For `Cc1nc(-c2ccc(NC(=O)c3cccs3)cc2)cs1` the value was 103%; for `CCC(=O)c1cc2c(cc1NC(=O)c1cccs1)OCCO2`, 102%.
Turning to `CCCn1c(SCC(=O)c2ccc3c(c2)OCCO3)nnc1C(C)C`, the HER2 level % of control was 116%.
Take `COc1ccccc1C(=O)N1CCNC(=O)C1CC(=O)Nc1ccc(Cl)cc1` (stereo not given): the HER2 level % of control is 67.3%.
As to `O=C(C(NS(=O)(=O)c1cccc2nsnc12)c1ccccc1)N1CCN(c2ccccn2)CC1` (stereo not given), the HER2 level % of control was 70.8%.
For `CC1CCC(NS(=O)(=O)c2ccc3c(c2)n(C)c(=O)c(=O)n3C)CC1` (stereo not given) the value was 76.3%.
As for `CC(=O)c1c(C)n(-c2ccc(N(C)C)cc2)c2ccc(OCC(N)=O)cc12`, the HER2 level % of control was 64.8%.
With `COc1ccc(-c2nnc(SC(C)C#N)o2)cc1` (stereo not given), the HER2 level % of control is 127%.
For `COc1ccc(-c2c(C)nn3c(N4CCC(C(=O)N5CCCCC5)CC4)cc(C)nc23)cc1OC` the value was 83.2%.
For the molecule `CCCC1CC(C)(C(=O)Cn2[nH]c(=O)ccc2=O)OC1=O` (stereo not given), the HER2 level % of control is 109%.
As for `CCN(CC)CCNC(=O)Cn1cnc2sc(C)c(S(=O)(=O)N3CCOCC3)c2c1=O`, the HER2 level % of control was 103%.
Regarding `O=S(=O)(Nc1ccccc1N1CCOCC1)c1ccc(Cl)s1`, the HER2 level % of control is 95.5%.
Regarding `C/C(=C\C(=O)c1ccccc1)Nc1cccc(O)c1`, the HER2 level % of control is 58.9%.
As for `CCOC(=O)c1c(C)n(C)c2ccc(OC)c(NC(=O)CN3CCC4(CC3)OCCO4)c12`, the HER2 level % of control is 34.4%.
Turning to `COCCCNC(=O)CCc1nc2cccnc2n1Cc1ccc(OC)cc1`, the HER2 level % of control was 96.5%.
In the case of `CCCc1[nH]nc2c1C(c1ccc(Br)s1)C(C#N)=C(N)O2` (stereo not given), the HER2 level % of control was 124%.
For the molecule `Fc1ccc2nc(-c3ccccc3)nc(SCc3nnc(-c4ccccc4)o3)c2c1`, the HER2 level % of control was 67.9%.
The figure for `O=C(O)C1C2C=CC(C2)C1C(=O)N1CCN(CCO)CC1` (stereo not given) is 56.8%.
The figure for `CCN(CC(=O)NCc1cccs1)c1nnnn1-c1ccccc1` is -25.9% (active).
The figure for `CCCN1C(=O)C(NS(=O)(=O)c2ccc(N)cc2)(C(F)(F)F)C(C(=O)OC)=C1C` (stereo not given) is 126%; for `Nc1cc(=O)nc(SCc2ccccc2)n1Cc1ccco1` it is 77%; for `O=C(NC(=O)c1ccc(Cl)c(Cl)c1)OC1CCS(=O)(=O)C1` (stereo not given) it is 106%.
Consider `O=C(NCCN=C1NS(=O)(=O)c2ccccc21)c1ccc(S(=O)(=O)N2CCOCC2)cc1`, for which the HER2 level % of control was 108%.
On to `CCOC(=O)CSc1nncc2ccc(OC)c(OC)c12`, for which the HER2 level % of control is 115%.
For `COCCOC(=O)C1=C(C)NC(=O)NC1c1ccc(Cl)cc1` (stereo not given), the HER2 level % of control was 95.6%.
For `CC(=O)N1CCN(c2cccc(C)c2C)CC1`, the HER2 level % of control is 110%.
As for `Cc1ccc(N2CCN(S(=O)(=O)N(C)C)CC2)cc1Cl`, the HER2 level % of control was 105%.
`Cc1nc2ccc(S(=O)(=O)NC(C(=O)N3CCCCCC3)C(C)C)cc2s1` (stereo not given): the HER2 level % of control was 82.8%.
For `COc1nc(OC)nc(N(C)CCO)n1` the value was 97.4%.
Take `CCOC(=O)C1CCCN(C(=O)c2sc3nc(C)nc(N4CCOCC4)c3c2C)C1` (stereo not given): the HER2 level % of control is 87.2%.
For `CCc1nc2ccccc2n(CCOCCOCCn2c(=O)c(CC)nc3ccccc32)c1=O` the value was 91.8%; for `CCCCCCC(=O)N(O)C1CC(=O)N(c2ccccc2)C1=O` (stereo not given), 81.1%; for `CC(=O)Nc1ccc(NS(=O)(=O)c2cc(C)sc2C)cc1`, -22.3% (active).
As for `CCCC(NS(=O)(=O)c1ccc(OC)cc1)C(=O)O` (stereo not given), the HER2 level % of control is 96.9%.
Turning to `OCCNCCCCOc1ccccc1F`, the HER2 level % of control was 116%.
For `COc1cc(C2C(C(=O)c3ccc(C)o3)=C(O)C(=O)N2Cc2cccnc2)ccc1O` (stereo not given) the value was 154%.
Consider `Cc1ccc(OCC(O)CN2CCN(CC(O)COc3ccc(C)cc3Cl)CC2)c(Cl)c1` (stereo not given), for which the HER2 level % of control was 65.4%.
Turning to `COc1cccc(NC(=O)C(C)Oc2ccccc2)c1` (stereo not given), the HER2 level % of control was 87.6%.
As for `COc1ccc2oc(C)c(NC(C)=O)c2c1`, the HER2 level % of control was 71.5%.
Consider `c1cc(-n2cnnn2)ccc1NC1=NCCC1`, for which the HER2 level % of control is 92.1%.
Take `Cn1c(=O)n(C)c(=O)n(CC(=O)N2CCCCC2)c1=O`: the HER2 level % of control was 149%.
With `COc1ccccc1CNC(=O)CCn1c(=O)sc2ccccc21`, the HER2 level % of control was 92.5%.
On to `COc1ccc(CN2CN(C(C)C)CSC2=S)cc1`, for which the HER2 level % of control was 10.7%.
For `Cc1nc2cc(S(=O)(=O)C(F)(F)F)ccc2s1` the value was -17.7% (active).
Consider `Cc1ccc(S(=O)(=O)N2CCC(C(=O)N[C@@H](C)C(=O)NCCc3ccccc3)CC2)cc1`, for which the HER2 level % of control was -21.9% (active).
The figure for `Cc1cc(NC(=O)CCC(=O)N(c2cccc(F)c2)C(C(=O)NC2CCCC2)c2ccncc2)no1` (stereo not given) is 97%; for `COCCNCCOCCOc1cccc(OC)c1` it is 102%.
Regarding `CCc1cc2c(=O)c(-c3ccon3)c(N)oc2cc1OC`, the HER2 level % of control was 49.1%.
For `CCOC(=O)N1CCC(NC(=O)c2cnn3ccccc23)CC1` the value was 106%.
As for `CCS(=O)(=O)NCCc1ccc(OC)c(OC)c1`, the HER2 level % of control is 90.2%.
As for `CNC(=O)c1cc2c(ccc3ccccc32)oc1=N`, the HER2 level % of control was 74.1%.
For the molecule `Cc1ccccc1CN1CCN(C(=O)c2cccc(F)c2)CC1`, the HER2 level % of control is 79%.
`Cn1c(=O)c2cn(-c3cccc4ccccc34)cc2n(C)c1=O`: the HER2 level % of control is 94.5%.
On to `COC(=O)c1ccc(NC(=O)c2ccco2)cc1`, for which the HER2 level % of control is 85.8%.
As to `CCCc1[nH]nc2c1C(c1ccc(OC)c(Cn3nc(C)c(Br)c3C)c1)C(C#N)=C(N)O2` (stereo not given), the HER2 level % of control was -20.4% (active).
`CCN(CC)CCCN1C(=O)C(=O)/C(=C(/O)c2c(C)nc3ccccn23)C1c1ccc(C)o1` (stereo not given): the HER2 level % of control was 90.1%.
In the case of `Cc1cc(C(=O)Nc2c(C)n(C)n(-c3ccccc3)c2=O)cs1`, the HER2 level % of control is 91.6%.
For `CC(C)Cn1c(N)c(C(=O)NCc2cccs2)c2nc3ccccc3nc21` the value was -24.2% (active).
For `CN(C)CCNC(=O)C(C(=O)c1ccccc1)n1ccccc1=O` (stereo not given), the HER2 level % of control is 99.7%.
Turning to `O.O.O.O=S(=O)([O-])OC[C@H]1O[C@@H](O[C@]2(COS(=O)(=O)[O-])O[C@H](OS(=O)(=O)[O-])[C@@H](OS(=O)(=O)[O-])[C@@H]2OS(=O)(=O)[O-])[C@H](OS(=O)(=O)[O-])[C@@H](OS(=O)(=O)[O-])[C@@H]1OS(=O)(=O)[O-].[Al]`, the HER2 level % of control was 102%.
Regarding `CCOC(=O)c1sc2nc(CSCC(=O)OCc3ccc(C(=O)OC)o3)[nH]c(=O)c2c1C`, the HER2 level % of control is 60.2%.
With `CC(C)CCNc1nc(N2CCCC2)c2c(c1C#N)CCN(C)C2`, the HER2 level % of control was -0.705% (active).
As to `CC(NC(=O)CSc1nc2c(cc1C#N)CN(C)CC2)c1ccccc1` (stereo not given), the HER2 level % of control was 110%.
Turning to `Nc1nonc1-c1noc(-c2ccc(Br)o2)n1`, the HER2 level % of control is 79.9%.
For the molecule `O=c1[nH]c(-c2ccccc2)c(-c2ccccc2)[nH]1`, the HER2 level % of control is 88.4%.
As for `CC1CC(c2ccccc2)n2nc(NC(=O)c3cccs3)nc2N1` (stereo not given), the HER2 level % of control is 89%.
For the molecule `CCC(c1nnnn1Cc1ccccc1)N(Cc1cc2cc(OC)ccc2[nH]c1=O)CC1CCCO1` (stereo not given), the HER2 level % of control was 117%.
The figure for `CCOc1ccccc1N=C1NC(=O)CS1` is 88.8%; for `O=C(NCc1cccs1)c1ccc2c(c1)ncn2C1CCCC1` it is 121%.
For `Cc1nc2cc(-c3ccc(F)cc3)nn2c(N2CCOCC2)c1C` the value was 49.6%; for `N#CC1=C(SCc2ccccc2)NC(=O)C(C#N)C12CCCC2` (stereo not given), 88.2%.
Take `CC1CCCC(C)N1C(=O)CN1CCN(c2nc(-c3ccc(F)cc3)cs2)CC1` (stereo not given): the HER2 level % of control is 90.1%.
As for `CC1CCc2c(sc3c2C2=NS(=O)(=O)CCN2C=N3)C1` (stereo not given), the HER2 level % of control is 111%.
For the molecule `CSC1=N/C(=C\C=C\c2cccs2)C(=O)S1`, the HER2 level % of control was 0.09% (active).
With `O=C(NCCCN1CCN(C2CCCCC2)CC1)Nc1ccccc1C(F)(F)F`, the HER2 level % of control was 82.5%.
`CCN(CC)S(=O)(=O)c1ccc(NC(=O)CN(c2cccc(F)c2)S(C)(=O)=O)cc1`: the HER2 level % of control was 152%.
For `Cc1ccc(CCNC(=O)C2CCN(S(=O)(=O)N3CCCC3)CC2)cc1`, the HER2 level % of control was 107%.
For the molecule `O=C(CSc1nnc(Cn2cnc3ccccc32)o1)c1ccccc1`, the HER2 level % of control is 107%.
Regarding `CC1=C(C)CC2C(=O)N(c3cccc4ccccc34)C(=O)C2C1` (stereo not given), the HER2 level % of control is 102%.
The figure for `c1ccc(-n2ncc(-c3nn[nH]n3)n2)cc1` is 88.5%.
